Screening data: PubChem BioAssay, National Center for Advancing Translational Sciences (NCATS)
GoLoco inh red – qHTS Assay for Inhibitors of RGS12 GoLoco Motif Activity (Red Fluorophore). Gai1:RGS12 GoLoco peptide FP, rhodamine, 10 min. Potency, µM (series often up to 61.6 µM), usual class: inhibitors. hit rate 0.44% among 230,000; active = well fitted inhibition curve with a large enough effect, not every such curve was filed as active; inactive = no such curve, though single readings can be large or run the other way; also: nearly all actives have a fitted effect of over 30% in size
Target sequence (P63096 whole entry, looked up): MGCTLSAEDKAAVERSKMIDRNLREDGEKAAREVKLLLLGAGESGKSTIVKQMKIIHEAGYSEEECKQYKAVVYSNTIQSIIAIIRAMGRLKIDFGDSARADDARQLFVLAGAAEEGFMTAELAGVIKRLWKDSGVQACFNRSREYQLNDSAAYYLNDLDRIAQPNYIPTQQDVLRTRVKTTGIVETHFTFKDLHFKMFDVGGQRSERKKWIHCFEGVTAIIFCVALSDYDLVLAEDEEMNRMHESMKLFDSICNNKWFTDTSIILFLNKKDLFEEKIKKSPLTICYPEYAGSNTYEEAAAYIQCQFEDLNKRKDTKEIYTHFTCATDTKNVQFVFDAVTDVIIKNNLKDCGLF
Coupling enz – qHTS Assay for Inhibitors of Fructose-1,6-bisphosphate Aldolase from Giardia Lamblia: Coupling assay counterscreen | hit rate 0.67% among 290,000 | activity change, negative = inhibition, % at 58.2 µM, hits read low | coupling enzyme system counterscreen, AmpLite Red fluorescence; in the data active = activity change below about -30%
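Final compound at 57.5 uM, incubated 10 min at RT with coupling enzyme reagent (glyceraldehyde-3-phosphate), then 20 min with substrate and AmpLite Red detection. Fluorescence read at 525/598 nm; tests interference with the coupling assay, not aldolase inhibition.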
HTT ATP protect – qHTS Multiplex Assay to Identify Dual Action Probes in a Cell Model of Huntington: Cytoprotection (ATP); PC12 HTT-Q103 induced, cytoprotection, ATP luminescence, 40 h; Potency, µM (titrated, usually from 56.4 µM), most hits filed as activators; hit rate 0.14% among 230,000; also: nearly all actives have a fitted effect of over 45% in size
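Cells were plated at 1500 per well in phenol red-free DMEM with 5% equine and 5% calf serum. Tebufenozide (100 nM final) and compounds were added, then ATPlite reagent, and luminescence was read.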
KDM4E inh – qHTS Assay for Inhibitors of Human Jumonji Domain Containing 2E (JMJD2E); Lysine-specific demethylase 4E (Homo sapiens), B2RXH2; JMJD2E catalytic domain, FDH-coupled NADH fluorescence (FDH is formaldehyde dehydrogenase); Potency, µM (highest dose often 57.1 µM), usual class: inhibitors; hit rate 1.6% among 230,000; active = well fitted inhibition curve with a large enough effect, not every such curve was filed as active; inconclusive = small, poorly fitted or top-dose-only effect, or another doubt; inactive = no such curve, though single readings can be large or run the other way; also: nearly all actives have a fitted effect of over 50% in size
Target sequence (B2RXH2 1-337 limits assumed): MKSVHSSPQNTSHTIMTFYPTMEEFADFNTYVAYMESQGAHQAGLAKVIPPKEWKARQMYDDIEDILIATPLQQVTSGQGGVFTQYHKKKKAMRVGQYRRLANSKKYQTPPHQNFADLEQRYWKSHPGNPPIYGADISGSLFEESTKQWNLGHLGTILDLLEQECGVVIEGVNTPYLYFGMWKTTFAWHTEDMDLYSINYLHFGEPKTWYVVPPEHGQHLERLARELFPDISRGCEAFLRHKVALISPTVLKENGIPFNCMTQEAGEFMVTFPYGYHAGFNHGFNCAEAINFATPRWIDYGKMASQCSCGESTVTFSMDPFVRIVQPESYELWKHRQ
HttQ103 aggreg – qHTS Multiplex Assay to Identify Dual Action Probes in a Cell Model of Huntington: Aggregate Formation (GFP). PC12 HttQ103-GFP aggregates, Acumen cytometry, 40 h. Potency, µM (series often up to 46.1 µM), actives largely listed as inhibitors. hit rate 1.1% among 220,000. AID 1688, 2009; also: nearly all actives have a fitted effect of over 60% in size
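Compounds (qHTS titration) were added to PC12 cells expressing an ecdysone-driven HTT exon 1 Q103–GFP fusion after induction with 100 nM tebufenozide. Aggregate formation was measured as GFP objects in cell lysates.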
VDR inhibitor – Inhibitors of the vitamin D receptor (VDR): qHTS; Vitamin D3 receptor (Homo sapiens), P11473; VDR-SRC2-3 peptide fluorescence polarization, 2 h; Potency, µM, most hits filed as inhibitors; hit rate 0.93% among 400,000
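VDR–SRC2-3 interaction, FP format. Cmpds 23 nl via pintool, brief spin, 2 h ambient incubation.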
A number is an active result; - = inactive; ? = inconclusive; . = no result shown; [ ] = another dose, or the depositor's remark. Hits are enriched below; roughly 2.3% of the tested compounds scored in any of these assays. Unless noted, calls follow the shape of the dose curve; as a rule, active = well fitted curve in the direction sought with a large enough effect; inconclusive = small, poorly fitted or top-dose-only effect, or another doubt; inactive = no such curve, though single readings can be large; an effect the other way counts as inactive or inconclusive.

SMILES	GoLoco inh red	Coupling enz	HTT ATP protect	KDM4E inh	HttQ103 aggreg	VDR inhibitor
CCCc1c(OCC(O)COc2ccc3c(=O)cc(C(=O)O)oc3c2CCC)ccc(C(C)=O)c1O (centres undefined)	-	-	-	.	.	45µM
Oc1c(C(Nc2ccccn2)c2cccnc2)cc(Cl)c2cccnc12 (centres undefined)	-	-	-[10 µM]	?	7.1µM	?
CCOc1ccc(Nc2ncnc3ccc([N+](=O)[O-])cc23)cc1	-	-	-[10 µM]	-	7.9µM	-
Cc1sc2ncnc(NC3CCN(Cc4ccccc4)CC3)c2c1C	-	-	-[10 µM]	-	7.1µM	-
CCCCN(CC)CCCNC(=O)Nc1sc2nc3n(c(=O)c2c1C)CCC(C)CC3 (centres undefined)	.	.	.	.	.	-
CC(Cc1ccccc1)C(=O)NCC1CC1 (centres undefined)	-	-	-	-	.	.
CC(C)(C)c1ccc(C(=O)Nc2ccc3nc(SCC(=O)N4CCCC4)sc3c2)cc1	.	.	.	.	.	-
N#CCCn1c(=O)c(-c2ccccc2)nc2cnc(N3CCNCC3)nc21	-	-	?	.	.	-
O=C(CNC(=O)c1ccccc1Br)N/N=C/c1cc(Br)ccc1O	-	-	-	?	3.5µM	-
COc1ccc(S(=O)(=O)N(C)c2ccc(C(=O)N3CCCCC3)cc2)cc1OC	-	-	-[10 µM]	-	-[9.22 µM]	-
CCOC(=O)c1nn(-c2ccccc2)c(=O)c2c(N)scc12	-	-45	-[10 µM]	?	-	-
CCc1cc(C(=O)NNC(=S)NC(C)c2ccccc2)cs1 (centres undefined)	-	-	-	-	18µM	-
Cc1nnc(SC(C)C(=O)Nc2ccc3ccccc3c2)n1C (centres undefined)	.	.	.	.	.	-
CCn1c(=O)cc(OCC(=O)Nc2cc(OC)c(OC)c(OC)c2)c2ccccc21	.	.	.	.	.	-
CCc1nc(NCc2ccccn2)c2oc3ccccc3c2n1	-	-	-[0.074 µM]	?	13µM	-
CCN1C(=O)C2C(C1=O)N1C(c3cccs3)C3C(=O)N(CC)C(=O)C3N1C2c1cccs1 (centres undefined)	-	-	-	-	28µM	-
Cc1nnc(NC(=O)C23CC4CC(CC(C4)C2)C3)s1	.	-	.	.	.	-
O=C(O)C1CCCN1C(=O)Nc1ccccc1 (centres undefined)	-	-	-[0.074 µM]	-	1.12µM	-
O=C1C(NS(=O)(=O)c2cccs2)=C(N2CCOCC2)C(=O)c2ccccc21	-	-	-[10 µM]	-	-[9.22 µM]	-
CCCCN(CC)S(=O)(=O)c1ccc(C(=O)Nc2nnc(-c3ccccc3Cl)o2)cc1	-	-	-[10 µM]	-	10µM	.
CN(C)S(=O)(=O)Nc1ccccc1C(N)=O	-	-	-	?	3.55µM	-
Cc1ccc(NC(=O)c2ccc([N+](=O)[O-])o2)c(C)c1	-	-	.	-	.	-
Cc1ccc(N(NC(=O)C(O)(c2ccccc2)c2ccccc2)C(=O)CCl)cc1	-	-	-[10 µM]	-	5.01µM	?
CCc1cc(=O)oc2cc(C)c(CN3CCCCC3)c(O)c12	-	-	-	?	-[9.22 µM]	?
CC(=O)Cc1cc(O)c2ccccc2c1OC(=O)c1ccccc1	-	-	-	-	-[9.22 µM]	-
SMILES	GoLoco inh red	Coupling enz	HTT ATP protect	KDM4E inh	HttQ103 aggreg	VDR inhibitor
O=C(Nc1nnc(-c2ccc(F)cc2)o1)c1cccc([N+](=O)[O-])c1	-	-	-	?	5.6µM	-
CC(C)N(Cc1nccn1C)C(=O)c1cc(COc2ccc3ncccc3c2)on1	-	-	-	-	20µM	-
Cc1ccc2cccnc2c1	-	.	6.3µM	.	.	.
C=C(C)[C@H]1CC[C@]2(CO)CC[C@]3(C)[C@@H](CC[C@H]4[C@@]5(C)CC[C@@H](O)C(C)(C)[C@@H]5CC[C@@]43C)[C@H]12	-	-	-	-	.	-
COc1ccc(N(CC(=O)NC2CCCC2)C(=O)Cn2nnc(-c3ccc(OC)c(OC)c3)n2)cc1	-	-	-[10 µM]	-	-[9.22 µM]	-
O=C(NCCc1ccccc1)C1CCC(CNS(=O)(=O)c2ccc(F)cc2)CC1 (centres undefined)	.	.	.	.	.	-
Cn1c(-c2ccc(Cl)cc2)cnc1N	-	-	-	-	-	-
CCOC(=O)c1ccc(N2CSC3=C(C#N)C(c4cccs4)CC(=O)N3C2)cc1 (centres undefined)	-	-	-	?	-	89.1µM
COc1ccc(C(C)(C)C)cc1NC(=O)Nc1ccc2c(c1)OCO2	-	-	-[10 µM]	-	18µM	-
Cc1ccc(C)c(S(=O)(=O)Nc2cc(SCC(=O)O)c(O)c3ccccc23)c1	-	-53	-[10 µM]	-	-	22µM
CNc1ccc(-c2nc3ccccc3s2)cc1	.	-	.	.	.	11.2µM
CN1C(=O)CC(NNC(=O)c2ccccc2)C1=O (centres undefined)	-	-	-	-	-	-
Nc1nc2c(C(=O)NCc3cccs3)nnn2c2cccc(Cl)c12	-[14.2 µM]	.	-[10 µM]	.	.	.
CCCOc1ccc(/C=C/c2[nH]c(=O)[nH]c(=O)c2[N+](=O)[O-])cc1OCC	-	-	-[10 µM]	-	-[9.22 µM]	-
CCCC[C@H]1COCCS(=O)(=O)N1Cc1ccc(Br)cc1	.	-	.	.	.	-
COC(=O)C1=C(C)NC(C)=C(C(=O)OCCCN2CCC(c3ccccc3)(c3ccccc3)CC2)C1c1cccc([N+](=O)[O-])c1 (centres undefined)	-	.	-	.	?	-
O=S(=O)(c1ccccc1)N1CCN(c2cc(-c3ccccc3)nc3ncnn23)CC1	-	-	-[10 µM]	?	11.2µM	-
COc1ccc(NCc2ccccc2[N+](=O)[O-])cc1OC	-	-40.2	-[10 µM]	?	-	?
CN[C@@H]1[C@H](O[C@@H]2O[C@H](C)[C@@](O)(CO)[C@H]2O[C@H]2[C@H](O)[C@H](O)[C@H](N=C(N)N)[C@@H](O)[C@@H]2N=C(N)N)O[C@@H](CO)[C@H](O)[C@H]1O	-	-	-	.	.	50µM
O=C(c1ccccc1)n1nc(-c2ccco2)nc1NCc1ccccc1Cl	.	.	.	.	.	-
NCCCC[C@H](N)C(=O)N[C@@H](CCCN=C(N)N)C(=O)N1CCC[C@H]1C(=O)N1CCC[C@H]1C(=O)NCC(=O)N[C@@H](Cc1ccccc1)C(=O)N[C@@H](CO)C(=O)N1CCC[C@H]1C(=O)N[C@@H](Cc1ccccc1)C(=O)O	.	-	.	.	.	-
CCCCC1CCC(C(=O)N2CC(=O)Nc3ccc(F)cc3C2c2ccc(F)cc2)CC1 (centres undefined)	.	.	.	.	.	-
COC(=O)C1C(O)C(C)C(O)C(C)(O)/C=C\C=C(/C)C(=O)Nc2c(C)c(OC(C)=O)c3c(c2O)C(=O)C(C)=C2OCOC(=C23)/C(C)=C/C(C)(O)C(O)C(C)C1O (centres undefined)	-	-42	-[10 µM]	3.2µM	-[9.22 µM]	-
C/C=C(\C)C(=O)N1CCC(C(=O)c2ccccc2)CC1	.	-	.	.	.	-
CC(=O)c1c(O)c(C)c(O)c2c1OC1=CC(=O)[C@H](C(C)=O)C(=O)[C@]12C	.	.	-	.	.	.
CCOC(=O)C1CCCN(C(=O)CCNS(=O)(=O)c2cc(Br)cnc2N)C1 (centres undefined)	.	.	.	.	.	-
O=C(c1ccco1)N1CCC2(CCCN(c3ncccn3)C2)CC1	-	-	-	.	.	-
Cc1ccc(CNc2ncnc3c2c(-c2ccccc2)cn3-c2cccc(Cl)c2)cc1	.	.	.	.	.	-
